The record followed here is the supplement of paper PMC11417369.

The full ranking holds about 25,000 sequences; the median of “ln(normalized median fluorescence intensity)” is about 9.7, and the highest 2% start at about 11. Many of the other results were omitted from the sample, so the highest values are more common in it than they were.

The test system of the test is PfAP2-HC AP2 domain (GST-tagged). Nature of the test: gcPBM binding intensity (ln(normalized median fluorescence intensity)); higher = stronger DNA binding. An outline of the steps: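 An Agilent 4 × 180k array of primer-extended double-stranded 36-bp intergenic genomic probes, with negative controls, was incubated for 1 h with GST-tagged P. falciparum DNA-binding domains expressed in E. coli. Alexa488 anti-GST antibody detected bound protein, scanned at 488 nm. Binding intensity is the highest Masliner-normalised natural-log median intensity across replicate spots of either probe orientation.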
Consider “TTATCACATTATTGCACACACATAAAGAAAAAAATA [CACACA_site2841]”, for which the “gcPBM binding intensity (ln)” value amounted to 9.94.
To “AAAAAAAAAAAAAAAACACACATATATATATATATA [CACACA_site2436]” belongs 10.4.
Consider “GATTATTTTATAAGTACACACATTTATCTATAATAA [CACACA_site7256]”, for which the “gcPBM binding intensity (ln)” value turned out to be 9.69.
To “AGAAAAGAAATTAGTTGTACTCTGATGAATTATCCT [XGTACX_site6284]” belongs 9.5; to “AAAAAAAAAAAAAACATACACACAAATATATACATA [CACACA_site4010]”, 10.
As for “AAAAAAAAAAAGAAGGAAACATTTGACCAAAAATAT [GTGCAC_negctrl_site404]”, the figure is 9.58; as for “TACTTACCAAAATACACACACACACCCAATATATAA [CACACA_site1871]”, 10.5; as for “TATTATATAAAATATTTTATTATATCATCTTCTCTA [XGTACX_negctrl_site319]”, 9.44.
As for “AAATATATTTTTTTTTGTACTCAAAAAGAAAAAAAA [XGTACX_site8540]”, the figure is 9.05.
For the sequence “TATATATAGAAACACACACACACATATATATATATT [CACACA_site2539]”, the “gcPBM binding intensity (ln)” value came out at 11.3.
As for “AAAAAAAACAGACACATACACACAAAAATGTTATAA [CACACA_site82]”, the figure is 10.9.
To “CATATATAATAATATTGTACATATATAATAATAATA [XGTACX_site3338]” belongs 9.69; to “TCATTCATATGTTACACACACACACCCACATAAAAA [CACACA_site3245]”, 11.2.
To “ACATGTGAACATTCAATGCACACGATGTAATTATAC [CACACA_site14]” belongs 9.84.
For the sequence “AAAAAAAAATTAAAAACACACATATAAATAAATATA [CACACA_site6845]”, the “gcPBM binding intensity (ln)” value is 9.8.
In the case of “AAAACAAAAGAATTCACACATATATATATATATATA [CACACA_site4777]”, the “gcPBM binding intensity (ln)” value is 10.2.
As for “TATACATACATACATACACACACACCGATATATACA [CACACA_site8184]”, the figure is 10.8.
As for “TATATATTAAAACACACACACATATATATATATATA [CACACA_site3787]”, the figure is 10.1.
Regarding “ATTTGGCAGAAACACACACACACACCCACCCACATA [CACACA_site589]”, the “gcPBM binding intensity (ln)” value worked out at 10.5.
As to “AGAAGGTAAAAACACACACACACATACAAAAAAAAA [CACACA_site3767]”, the “gcPBM binding intensity (ln)” value was 10.7.
To “AAATATAAAGTGCACACACACAAAAAAAGAAAAAAA [CACACA_site6452]” belongs 10.2; to “AAAACAAATATATTAACACACAAACATATAAACAAA [CACACA_site6052]”, 10.4.
In the case of “ATAATATATGAAAAAACGATTTTTTCATTTTAAATA [XGTACX_negctrl_site146]”, the “gcPBM binding intensity (ln)” value stood at 9.51.
With ATAATATATACGTGTGTGCACATGACAAAAGCATAT, the “gcPBM binding intensity (ln)” value is 10.6.
In the case of “TAATACTTAGAGAAAAGTACGTATGAACTTATGTAA [XGTACX_site5504]”, the “gcPBM binding intensity (ln)” value was 9.59.
As for “TATAAATAAAAACACACACACACATATATATATATA [CACACA_site2268]”, the figure is 10.7.
To “TTTAAAACCTTACATACACACAAATATATATATATA [CACACA_site677]” belongs 10; to “TGAAAATGGGAACCGTGTACAGGGCAGTTATAGGGG [XGTACX_site2950]”, 9.87; to “AAAATATATATAACTTGTACATATACATACGTATAT [XGTACX_site4570]”, 9.77.
As for “ATAATATTATGAACCTGTACATAATTTTTCTTTTCT [XGTACX_site3377]”, the figure is 9.62; as for “TATATACATAGACACCCACACACAAAAAAAAAAAAA [CACACA_site8186]”, 10.2; as for “TATAATAATACTTATTGTACGATTAGCTTAATTCGT [XGTACX_site15]”, 9.51.
As for “GTTATAAATAAATATACACACATATATAAAATACAT [CACACA_site7146]”, the “gcPBM binding intensity (ln)” value came to 9.97.
To “TAAACATACATATACACACACACACCCACACCCACA [CACACA_site492]” belongs 11.6; to “CACAGATAAATTAACACACACACACCGATATATATA [CACACA_site6049]”, 10.5; to “AATTTTTTTTTTTTTTTTTTTTATATATGTGTGTGT [XGTACX_negctrl_site129]”, 11.
To “ATAGTATAACAGCAATGTACACATATTTGTGTATAT [XGTACX_site7899]” belongs 10.
Consider “ATTATAACCATATACACACCCATATAAATAAATATA [CACACA_site6926]”, for which the “gcPBM binding intensity (ln)” value was 10.5.
As for “AATAAAAAGGAACACACACACACACCGATATATATA [CACACA_site5895]”, the figure is 11.2; as for “TAAACACCCATATAAACACACATATAAACACCCATA [CACACA_site5382]”, 10.3; as for “CTAAAACAATAAATCACACATACATAGGATAATATA [CACACA_site4247]”, 9.81.
To “TACAATTTATGACACACACACAATAATACCTATATA [CACACA_site6704]” belongs 10.3; to “AAAAAAAATATATATGCACACACAAAAAAACAAATT [CACACA_site8349]”, 10.2; to “TAAATAAATATATATTCACACACAAACATATATATA [CACACA_site9332]”, 10.5.
Turning to “TATTTATTTATATAAACACACATAAATATAAATATA [CACACA_site6653]”, the “gcPBM binding intensity (ln)” value was determined as 9.45.
To “CACAGACACGGACACACACACACAAAAAAAAAAAGA [CACACA_site4436]” belongs 11.3.
Consider “ATATTATATAAATACACACACACATGCATGCACATA [CACACA_site4236]”, for which the “gcPBM binding intensity (ln)” value worked out at 11.2.
On to “AATAACCACCAACACACACACATATATATATATATA [CACACA_site3540]”, for which the “gcPBM binding intensity (ln)” value came out at 10.2.
As for “AACTTGTATATATACACACACACACTATCTTTTTTT [CACACA_site8601]”, the figure is 10.9; as for “TATACGCAGAAACACACACACATACACCCACATACA [CACACA_site1723]”, 10.6.
As for “AATATATATATAAATAATATACCTATATATTTTTTG [XGTACX_negctrl_site407]”, the figure is 9.61; as for “ATACAACAAAAATAAGCACACACAAATATACATACA [CACACA_site9201]”, 10.8; as for “TACGTAGCCACACTAACACACACAAATATGCACAAT [CACACA_site8942]”, 10.9.
To “CATACAGATGGACACACACACACACCCACAGACAAA [CACACA_site4431]” belongs 10.5; to “CACAAACAAAGACACACACACACACGCACAAAAATG [CACACA_site7193]”, 10.7; to “TATATATATATATATATATATATTAATATATATTAC [XGTACX_negctrl_site103]”, 9.62.
“ATTAAATACATTAACACACACACAAATAAATACATA [CACACA_site5583]”: the “gcPBM binding intensity (ln)” value was 10.4.
To “AATATAAAAATGCACACACACAAAAAAAAAAAAAAA [CACACA_site6546]” belongs 10.9.
To “AATGATCATAAATACACACACACAAAAAAAAAAAAA [CACACA_site6072]” belongs 10.3; to “AACACATACAGACACACACACAAAAAAAAAAAAAAA [CACACA_site6322]”, 10.9.
As for “TGATAATAAGCATACACACACACACTAGAAAAAAAA [CACACA_site4558]”, the figure is 11.5.
As to “TATAAATTAATGACATGTACATAAAAGTATAGATGT [XGTACX_site6534]”, the “gcPBM binding intensity (ln)” value amounted to 9.95.
To “AAAAAAAACACGCGCACACACACACCCACAGACACA [CACACA_site5253]” belongs 10.7.
To “CGCACCCACAGACACACACACACATATATATATATA [CACACA_site2202]” belongs 11.4; to “ATATATCCAAATAGATTACATATATATATATAGATA [TGCATGCA_negctrl_site277]”, 9.5; to “AATTCAAATATAAATACACACACATAGCTACAAAAT [CACACA_site9386]”, 10.3.
To “TTATTTATCAAAAAATGTACAAAAATATATAAACAA [XGTACX_site940]” belongs 9.6; to “AAATAGCCAAAAATCATGCACACCTAAAAAAAAAAA [CACACA_site2572]”, 9.77; to “TTTGTAAGTCTTTGTTGTACTCAATAGAATGAAGAA [XGTACX_site8930]”, 9.45.
As for “ACAACAAAAATAAGCACACACAAATATACATACATA [CACACA_site7664]”, the “gcPBM binding intensity (ln)” value stood at 11.3.
“GAATATTAAACAAACACACACACATATATTTATATA [CACACA_site7563]”: the “gcPBM binding intensity (ln)” value was determined as 11.1.
To “AATACACCCAGACACACACACAAAAAAAAAAAAAAA [CACACA_site513]” belongs 10.1; to “TTTTAATTAAGACACACACACACATATAAATATGTA [CACACA_site7144]”, 11.
In the case of “AAAATCTATATTAACACACACACAAAAAAAAAAAAA [CACACA_site6738]”, the “gcPBM binding intensity (ln)” value stood at 10.6.
For “AACATAATTAAAAATTGTACAGAATTTCAATCGAAA [XGTACX_site7542]”, the “gcPBM binding intensity (ln)” value is 9.62.
Take “CTTATATTAAAACACACACACGCACAAAACAGAAAT [CACACA_site1462]”: the “gcPBM binding intensity (ln)” value came to 11.
To “ATATATAAATTTTAGTGTACATTAATTTTTTTTTTT [XGTACX_site7782]” belongs 9.64.
As for “CAAGAAAAGAAACACACACACATATATATATATATA [CACACA_site3881]”, the figure is 11.2; as for “TTTAATTTATATTTTGTGCACATCTTATTATATATA [GTGCAC_site9630]”, 9.88; as for “TATATATATATATATATATATATTTTTATTATATAT [XGTACX_negctrl_site89]”, 9.89.
To “ATTACTAAAAAATATAAACACACATATATTTTACAT [CACACA_site8633]” belongs 9.88; to “TAATTATGCAGACACACACACACACCCAACTAAAAA [CACACA_site2569]”, 10.4; to “ATTTTGTGTAGTGATGCATGTTATATATATATTTGA [TGCATGCA_site422]”, 9.83.
Turning to “AACTCTTAGAATGACGGTACAGTATAATAGGTGAAC [XGTACX_site7163]”, the “gcPBM binding intensity (ln)” value was 9.69.
Take “TTTTAAAAATCTATATGTACACAATACGTCTATAAA [XGTACX_site5787]”: the “gcPBM binding intensity (ln)” value was found to be 9.54.
Turning to “ATTATTTACCACAACACACAAATATTTACCAATCAT [CACACA_site5472]”, the “gcPBM binding intensity (ln)” value stood at 10.5.
“GAAATAAGTTAAAATAGTACGTAGTGTTCCTTAAGT [XGTACX_site6557]”: the “gcPBM binding intensity (ln)” value was 9.81.
To “TATAATAAATCAAATGCACACACACTAATAAAAAAA [CACACA_site7937]” belongs 11.3; to “ATATTTGTATAAATTGCACACTTTATTTTTTTTAAG [CACACA_site1558]”, 9.61.
To “TTTTAATGAAAACACACACACACATATATATATATA [CACACA_site5295]” belongs 11.1; to “AAATAAATAATATGTAAACACACAAAAAATAAAAAT [CACACA_site8307]”, 10.3; to “AAAAAAAAAAAAAAAACACACATAAAAATATAATAA [CACACA_site3855]”, 9.9.
As for “TGGTATCAAAAGAATACACACACACCGACATATATA [CACACA_site9265]”, the figure is 11.1.
Turning to “ATTTATTTATATTTAGTGCAATACTATTTTTAAATA [GTGCAC_site9886]”, the “gcPBM binding intensity (ln)” value came to 9.48.
To “AGGATACACGGACACACACACATATATATATATATA [CACACA_site4654]” belongs 10.6; to “ATTAAATAAAAAAACACACACATATATACCTATATA [CACACA_site5837]”, 11.
